Test results taken from PubChem BioAssay (NCI).
Compounds without any hit were thinned out: in the full panel of roughly 83,000, 20% have a hit.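 Step 1: grow cells in 96-well plates. Step 2: add test compound at a single concentration. Step 3: incubate 48 h. Step 4: record percent growth.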 A number with no mark means an inactive call. Calls of active or inactive are those of the source. The calls were made as follows: active = growth percent below 10; inactive = the rest.

Experiments:
Test in all cases: NCI-60 one-dose screen, 48 h (100 = growth as untreated, 0 = no growth, -100 = all killed)
Settings in all cases: 10 µM unless noted
[1] = tested on: HCT-15 colon
[2] = tested on: HT29 colon
[3] = tested on: SNB-75 CNS
[4] = tested on: SNB-19 CNS
[5] = tested on: U251 CNS
[6] = tested on: PC-3 prostate
[7] = tested on: SK-MEL-5 melanoma
[8] = tested on: UACC-62 melanoma
[9] = tested on: LOX IMVI melanoma
[10] = tested on: SK-MEL-28 melanoma

| SMILES | growth [1] | growth [2] | growth [3] | growth [4] | growth [5] | growth [6] | growth [7] | growth [8] | growth [9] | growth [10] |
| --- | --- | --- | --- | --- | --- | --- | --- | --- | --- | --- |
| O=C(Nc1cccc(C2=NCCN2)c1)c1ccc(N=Nc2ccc(C(=O)Nc3cccc(C4=NCCN4)c3)cc2)cc1 | 82.2% | 71.8% | 48.7% | 53.2% | 16.5% | 63.4% | 80.4% | 68.4% | 75.8% | 59.3% |
| C=C(c1ccc(C(=O)NCCCn2ccnc2)cc1)c1cc2c(cc1C)C(C)(C)CCC2(C)C | 21.1% | 16.1% | 41.4% | 48.4% | 12.1% | -6.2% (active) | 0.58% (active) | 66.7% | -25.7% (active) | 6.96% (active) |
| COc1cc(NCCC2CCCCN2)c2ncccc2c1OC (stereo not given) | 86.1% | 73.7% | 156% | 91.8% | 33.5% | 68.2% | 77.8% | 81.1% | 15% | 107% |
| CCN(CC)Cc1cc(Nc2ccnc3ccc(OC)cc23)ccc1O | 32.4% | -24.3% (active) | 101% | 74.4% | 35% | 39.8% | 50.4% | 87.7% | 4.78% (active) | 105% |
| COc1ccc(Cl)cc1Nc1nc(C(F)(F)F)ccc1C(=O)NN | 15.8% | 31.4% | 15% | 41.7% | 18.4% | 17.2% | 77.5% | 9.62% (active) | 5.37% (active) | 13.4% |
| Cc1ccsc1C(=O)CC(=O)C(F)(F)C(F)(F)C(F)(F)F | 111% | 111% | 92.3% | 111% | 103% | 91.2% | 109% | 96.7% | 97.8% | 103% |
| CCc1onc(-c2ccc(OC)cc2)c1-c1ccccc1OCCN(CC)CC | 98.2% | 60.3% | 60.9% | 91.3% | 93.9% | 75.1% | 81% | 97.7% | 71.9% | 100% |
| COc1cc([N+](=O)[O-])cc(OC)c1OC | 107% | 96% | 92.2% | 114% | 106% | 94.9% | 113% | 101% | 100% | 104% |
| CS(=O)(=O)c1ccc(C(=O)N/N=C/c2ccccc2O)cc1 | 18% | 43.6% | 77.8% | 45.4% | 27.8% | 54.3% | 32.2% | 16.4% | 21.4% | 55.9% |
| CCCNCCC(C)=O | 111% | 98.1% | 107% | 97.1% | 68.8% | 97.1% | 115% | 98% | 94.5% | 108% |
| Clc1ccc(-c2cnc3c(-c4ccnc(N5CCNCC5)c4)cnn3c2)cc1 | -22.9% (active) | -7.81% (active) | -68.6% (active) | 3.09% (active) | -58.1% (active) | 15.2% | 73.8% | -66.8% (active) | -80.9% (active) | -82.8% (active) |
| O=[N+]([O-])c1ccc(SSc2ccc([N+](=O)[O-])cc2Cl)c(Cl)c1 | 105% | 98.2% | 84% | 99.5% | 89.6% | 93.2% | 95.5% | 79.7% | 77.3% | 109% |
| CC(C)c1cccc(C#N)c1 | 113% | 104% | 83.7% | 99% | 94.8% | 85.5% | 92.3% | 102% | 95.3% | 105% |
| O=C(O)c1cc2cc(OCc3ccccc3)ccc2[nH]1 | 92.3% | 114% | 87.8% | 86.4% | 105% | 102% | 84.1% | 79.3% | 96.7% | 48% |
| C#Cc1cccc(Nc2nc3cc([N+](=O)[O-])ccc3nc2Nc2ccc(O)cc2)c1 | 0.208% (active) | -80.7% (active) | 43.8% | 23.3% | 2.57% (active) | 2.88% (active) | 47.1% | -15.9% (active) | -87.5% (active) | 21.5% |
| CN1C(=O)NC(Cc2c[nH]c3c(Cl)cccc23)C1=O (stereo not given) | 99.5% | 110% | 103% | 106% | 92.8% | 82.9% | 98.5% | 96.1% | 99.7% | 115% |
| Nc1c(Br)cc2c(c1Br)Cc1cc(Cl)ccc1-2 | 109% | 111% | 72.4% | 88.5% | 101% | 82.6% | 90.5% | 96.2% | 89.3% | 98.6% |
| Cc1ccc(C)c2c1SC1=NNC(Oc3ccc(Cl)cc3)=C(C#N)C(=N)N12 | 104% | 103% | 92.2% | 110% | 98.4% | 85% | 93.5% | 97.1% | 99.7% | 107% |
| CC(=O)N1N=C(C2C(=O)N(C)C(=O)N(C)C2=O)CC1c1ccccc1C(=O)O (stereo not given) | 110% | 98.9% | 95% | 106% | 104% | 95.4% | 107% | 100% | 99.1% | 112% |
| CN(C)CC(=O)c1ccc2cc(Br)c3ccccc3c2c1 | 62.1% | 9.4% (active) | 83.7% | 69.7% | 53.3% | 57.2% | 83% | 79.1% | 43.6% | 99.1% |
| O=C(O)CSc1ccc(NCc2oc(CO)cc(=O)c2O)cc1 | 107% | 99.5% | 87% | 110% | 103% | 98.8% | 99.8% | 102% | 91.7% | 104% |
| Cc1cc(Nc2c3ccccc3nc3ccccc23)ccc1NS(C)(=O)=O | 19.8% | 18.2% | 51.3% | 58% | 27.1% | 33.2% | 43.4% | 57% | 28.3% | 57.2% |
| COc1ccc(CC2c3cc(OC)c(OC)cc3CC[N+]2(C)CCC(=O)OCCCCCOC(=O)CC[N+]2(C)CCc3cc(OC)c(OC)cc3C2Cc2ccc(OC)c(OC)c2)cc1OC (stereo not given) | 102% | 96% | 63.4% | 104% | 93.4% | 90.3% | 87.4% | 93.3% | 81% | 99.8% |
| O=C(c1ccccc1)C(CCc1ccccn1)CCc1ccccn1 | 96.6% | 96.7% | 106% | 94.1% | 101% | 86.8% | 100% | 86.1% | 95.8% | 106% |
| COc1ccc(-c2nn(C(=O)NCCN(C)C)cc2-c2ccncc2)cc1Cl | 33.5% | 15.3% | -20% (active) | 54.8% | 31.1% | 63.5% | 20.5% | 34.6% | 25.6% | 39.4% |
| COc1ccc(-c2cc(-c3cc4ccccc4oc3=O)n(-c3ccccc3)n2)cc1 | 103% | 83.8% | 77% | 82% | 31.4% | 76.1% | 94.5% | 80.3% | 59.8% | 106% |
| Oc1c(C(Nc2cccc3ccccc23)c2ccccc2)ccc2cccnc12 (stereo not given) | 28.1% | 29.3% | 72.2% | 51.7% | 20.6% | 38.1% | 43.9% | 14.7% | 15.3% | 57.6% |
| CNC(=O)c1c(NC(=O)c2ccc(C(C)C)cc2)sc2c1CCC(=O)C2 | -40.7% (active) | 3.51% (active) | -11.9% (active) | 8.7% (active) | -20.2% (active) | -40% (active) | -71.4% (active) | -54.7% (active) | 1.13% (active) | -32.1% (active) |
